What all share (test): NCI-60 one-dose screen, 48 h (100 = growth as untreated, 0 = no growth, -100 = all killed)
One assay has as its system HCT-15 colon. To be noted: 10 µM unless noted.
The subject of another assay is HT29 colon. The note with it: 10 µM unless noted.
The next assay has as its system SNB-75 CNS. To be noted: 10 µM unless noted.
In a further assay the test system is SNB-19 CNS. The note with it: 10 µM unless noted.
A further assay concerns U251 CNS. To be noted: 10 µM unless noted.
The next assay has as its system PC-3 prostate. To be noted: 10 µM unless noted.
For the next assay, the system named is SK-MEL-5 melanoma. To be noted: 10 µM unless noted.
A further assay has as its system UACC-62 melanoma. The note with it: 10 µM unless noted.
The subject of another assay is LOX IMVI melanoma. To be noted: 10 µM.
The subject of another assay is SK-MEL-28 melanoma. To be noted: 10 µM unless noted.

SMILES strings stand for the structures. The panel holds about 83,000 compounds, 20% with a hit somewhere; the sample as a whole holds those more often.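 Negative percent growth values reflect cell death: -40 means 40% of the cells present at the start died, and -100 means all died.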 A number with no mark means an inactive call. The source made the active and inactive calls. The calls were made as follows: active = growth percent below 10; inactive = the rest.

In the case of `CC(=O)c1ccc2c(c1)CCc1ccccc1-2`, the growth in the assay on HCT-15 colon was 93.9%; in the assay with HT29 colon it was 102%; in the assay with SNB-75 CNS, 87.1%; in the assay on SNB-19 CNS, 103%; in the assay with U251 CNS it was 95.6%; with PC-3 prostate it was 100%. Besides, the growth in the assay on SK-MEL-5 melanoma was 99.6%; with UACC-62 melanoma it was 109%; in the assay with LOX IMVI melanoma it was 113%; in the assay on SK-MEL-28 melanoma, 101%.
Take `CCCCC(C=O)(C=C=C(C)C)CC` (centres undefined): the growth was 98.2% with HCT-15 colon; 109% in the assay on HT29 colon; 87.3% with SNB-75 CNS; 102% in the assay with SNB-19 CNS; 96.8% with U251 CNS; 92.6% with PC-3 prostate. Moreover, the growth in the assay with SK-MEL-5 melanoma was 104%; with UACC-62 melanoma, 95.8%; with LOX IMVI melanoma, 96.8%; with SK-MEL-28 melanoma, 101%.
For the molecule `O=S(=O)(O)c1cnccn1`, the growth in the assay on HCT-15 colon was 103%; in the assay on HT29 colon it was 94.7%; in the assay on SNB-75 CNS, 92.9%; in the assay on SNB-19 CNS, 104%; in the assay on U251 CNS, 102%; in the assay on PC-3 prostate, 82.6%. For the same molecule, the growth in the assay on SK-MEL-5 melanoma is 104%; with UACC-62 melanoma it was 99.4%; with LOX IMVI melanoma it was 98%; with SK-MEL-28 melanoma, 107%.
With `CC1(C)OCC(COC(c2ccccc2)(c2ccccc2)c2ccccc2)O1` (centres undefined), the growth in the assay on HCT-15 colon was 100%; in the assay on HT29 colon, 91.9%; in the assay on SNB-75 CNS, 89.3%; in the assay with SNB-19 CNS, 100%; in the assay on U251 CNS, 95.3%; in the assay with PC-3 prostate it was 89.2%. For the same molecule, the growth in the assay on SK-MEL-5 melanoma is 105%; with UACC-62 melanoma it was 99.3%; with LOX IMVI melanoma it was 89.1%; with SK-MEL-28 melanoma, 103%.
As to `CC1(C)CCCC2=C1C(=O)N(SC(Cl)(Cl)Cl)C2=O`, the growth is 85.9% in the assay with HCT-15 colon; 93.5% in the assay on HT29 colon; 96.9% with SNB-75 CNS; 91.2% in the assay on SNB-19 CNS; 93.8% in the assay on U251 CNS; 89.5% with PC-3 prostate. Further, the growth is 98% in the assay with SK-MEL-5 melanoma, 96.1% in the assay on UACC-62 melanoma, 83.9% in the assay with LOX IMVI melanoma and 99.4% in the assay on SK-MEL-28 melanoma.
On to `NC(=Nc1nc(-c2ccccn2)cc2ccccc12)c1ccccn1`, for which the growth in the assay on HCT-15 colon is 21.5%; in the assay on HT29 colon, 13.6%; in the assay with SNB-75 CNS it was 41%; in the assay with SNB-19 CNS, 22.5%; in the assay with U251 CNS, 10.3%; in the assay with PC-3 prostate, 20.6%. Moreover, the growth in the assay with SK-MEL-5 melanoma was -79.4% (active); with UACC-62 melanoma, 3.59% (active); in the assay with LOX IMVI melanoma, -5.24% (active).
With `O=C1C=Cc2ccccc2/C1=C/c1nc(-c2ccccc2)oc1O`, the growth in the assay on HCT-15 colon was 92.4%; in the assay with HT29 colon, 108%; with SNB-75 CNS it was 70.8%; in the assay with SNB-19 CNS, 102%; in the assay with U251 CNS, 95%; with PC-3 prostate, 89.1%. In addition, the growth in the assay with SK-MEL-5 melanoma is 92.4%; with UACC-62 melanoma it was 93.8%; in the assay with LOX IMVI melanoma, 84.8%; in the assay on SK-MEL-28 melanoma, 106%.
For the molecule `N#CC(=C1SCS1)[N+](=O)[O-]`, the growth is 12.3% in the assay on HCT-15 colon; 1.29% (active) in the assay on HT29 colon; 40.5% in the assay on SNB-75 CNS; 41.2% in the assay with SNB-19 CNS; 14.4% in the assay on U251 CNS; 28.8% with PC-3 prostate. Moreover, the growth with SK-MEL-5 melanoma is 5.48% (active); with UACC-62 melanoma it was 38.1%; in the assay with LOX IMVI melanoma it was 17%; in the assay with SK-MEL-28 melanoma it was 37.8%.
For `Cc1nnc(N/N=C/c2ccc([N+](=O)[O-])o2)[nH]c1=O`, the growth is 15.7% in the assay on HCT-15 colon; 27.5% in the assay on HT29 colon; 42.3% with SNB-75 CNS; 11.6% with SNB-19 CNS; 4.33% (active) in the assay on U251 CNS; 3.62% (active) with PC-3 prostate. In addition, the growth in the assay with SK-MEL-5 melanoma was -24.3% (active); in the assay on UACC-62 melanoma it was 10.6%; with LOX IMVI melanoma, 11%; in the assay on SK-MEL-28 melanoma, 25.4%.
On to `CCCN(CCC)C(=O)c1ccc(C)cc1`, for which the growth with HCT-15 colon was 100%; with HT29 colon, 96%; in the assay with SNB-75 CNS, 105%; in the assay on SNB-19 CNS it was 98.2%; in the assay with U251 CNS, 85.5%; in the assay on PC-3 prostate, 86.5%. For the same molecule, the growth in the assay on SK-MEL-5 melanoma is 92.2%; in the assay on UACC-62 melanoma, 97.2%; in the assay with LOX IMVI melanoma, 95.4%; in the assay on SK-MEL-28 melanoma, 105%.
For the molecule `O=C(O)c1ccc2c(c1)C(=O)c1ccccc1C2=O`, the growth in the assay with HCT-15 colon was 106%; with HT29 colon it was 108%; in the assay on SNB-75 CNS, 91.6%; with SNB-19 CNS, 104%; in the assay on U251 CNS, 98.9%; with PC-3 prostate, 96.5%. The growth in the assay with SK-MEL-5 melanoma is 97.5%; in the assay on UACC-62 melanoma, 94.9%; in the assay with LOX IMVI melanoma, 96.1%; in the assay with SK-MEL-28 melanoma it was 111%.
Take `OC(c1cc(C23CC4CC(CC(C4)C2)C3)nc2c(Cl)cc(Cl)cc12)C1CCCCN1` (centres undefined): the growth is -65.7% (active) with HCT-15 colon; -89.8% (active) in the assay on HT29 colon; -82% (active) in the assay with SNB-75 CNS; -58.4% (active) with SNB-19 CNS; -88.5% (active) in the assay on U251 CNS; -84.5% (active) in the assay on PC-3 prostate. The growth is 9.05% (active) in the assay on SK-MEL-5 melanoma, -44.1% (active) with UACC-62 melanoma, -51.2% (active) with LOX IMVI melanoma and -79.8% (active) in the assay with SK-MEL-28 melanoma.
For `CN(C)c1ccc(/C=C/c2ccnc3ccccc23)cc1`, the growth was 26.8% in the assay with HCT-15 colon; 4.25% (active) in the assay on HT29 colon; 22.4% with SNB-75 CNS; 51.7% with SNB-19 CNS; 38.3% with U251 CNS; 53% in the assay with PC-3 prostate. The growth was 33% with SK-MEL-5 melanoma, 34.4% in the assay with UACC-62 melanoma, 38.3% with LOX IMVI melanoma and 71.8% in the assay with SK-MEL-28 melanoma.
`CN(C)c1ccc2cc3c(cc2c1)Oc1ccccc1N3.[Cl][Zn][Cl]`: the growth in the assay with HCT-15 colon was 48.5%; with HT29 colon, 97.3%; in the assay on SNB-75 CNS it was 103%; with SNB-19 CNS it was 114%; in the assay on U251 CNS, 78.7%; in the assay on PC-3 prostate, 81.1%. For the same molecule, the growth with SK-MEL-5 melanoma was 70.6%; in the assay with UACC-62 melanoma, 65%; in the assay with LOX IMVI melanoma, 32%; with SK-MEL-28 melanoma, 111%.
For the molecule `CCN1/C(=C/C(C)=C/c2sc3ccc4ccccc4c3[n+]2CC)Sc2ccc3ccccc3c21`, the growth with HCT-15 colon is -81.8% (active); in the assay on HT29 colon it was -80.6% (active); in the assay on SNB-75 CNS it was -94.3% (active); with SNB-19 CNS it was -96.5% (active); in the assay with U251 CNS, -94.1% (active); with PC-3 prostate it was -84% (active). Also, the growth was -97.6% (active) with SK-MEL-5 melanoma, -96.6% (active) with UACC-62 melanoma, -73.9% (active) in the assay on LOX IMVI melanoma and -98.3% (active) in the assay on SK-MEL-28 melanoma.
